From PubChem
Only some compounds are listed: those with a hit (about 9.3% of all), similar ones and a draw of the others.
HCMV inh: inhibitors of human cytomegalovirus; HFF cells, HCMV-luciferase reporter, 72 h; hits give low values; 4.5% of 410,000 active; activity change, negative = inhibition, % at 57.5 µM; in the data active = activity change below about -60%; inconclusive = no clear call, values can overlap the other calls; inactive = above about -39%
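HFF cells seeded 16 h at 37C, treated with compounds, infected with luciferase-reporter HCMV at MOI 1 PFU/cell; luciferase read at 72 h post infection, normalized to buffer-only and Salinomycin controls.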
VACV Venus inh: inhibitors of vaccinia virus (Venus reporter) | Potency, µM (highest dose often 36.5 µM), usual class: inhibitors | Vaccinia virus Venus reporter expression, fluorescence | 0.46% of 330,000 active; calls by dose curve; tested in A549 cells; also: nearly all actives have a fitted effect of over 30% in size
Vaccinia mCherry: inhibitors of vaccinia virus infection (mCherry reporter signal). 0.63% of 310,000 active. Potency, µM (doses to about 36.5 µM), hits mostly inhibitors. Vaccinia virus mCherry reporter infection, fluorescence. AID 720579; calls by dose curve; tested in A549 cells; also: nearly all actives have a fitted effect of over 35% in size
Sm TGR block: blocks Schistosoma mansoni thioredoxin glutathione reductase. Q962Y6. purified TGR, DTNB reduction, TNB absorbance 405 nm. Potency, µM (doses to about 114 µM), hits mostly inhibitors. 3% of 360,000 active. AID 485364; also: nearly all actives have a fitted effect of over 60% in size
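Kinetic colorimetric format: TGR-catalysed, NADPH-driven DTNB reduction monitored via TNB absorbance. Enzyme dispensed at 20 nM; compound exposure 15 min at room temperature before reaction start.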
HCV inhibitor: inhibitors of hepatitis C virus infection. Potency, µM (top dose mostly 41.8 µM), hits mostly inhibitors. 3.4% of 340,000 active. Huh7.5.1 HCVcc-Cre infection, luciferase reporter, 44 h
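Cells (1,000/well) were plated 4 h before compound, then infected with HCVcc-Cre virus (~0.5 moi). After 44 h further culture, infection was read as luciferase luminescence following a 15 min substrate incubation at room temperature.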
FMDV inh: blocks foot and mouth disease virus. 1.2% of 410,000 active. Potency, µM (doses to about 57.9 µM), actives largely listed as inhibitors. FMDV antiviral cell-based qHTS. AID 1159524; calls by dose curve; tested in HEK293T cells; also: read-out not given here; nearly all actives have a fitted effect of over 45% in size
A number is an active result; - = inactive; ? = inconclusive; . = not tested or not shown. Unless noted, calls follow the shape of the dose curve; as a rule, active = well fitted curve in the direction sought with a large enough effect; inconclusive = small, poorly fitted or top-dose-only effect, or another doubt; inactive = no such curve, though single readings can be large; an effect the other way counts as inactive or inconclusive.

SMILES	HCMV inh	VACV Venus inh	Vaccinia mCherry	Sm TGR block	HCV inhibitor	FMDV inh
S=c1[nH]nc(-c2cccc(Cl)c2)n1/N=C/c1ccco1	.	-	-	40µM	-	-
CN1c2ccccc2Sc2cc(N)ccc21	-	-	-	-	-	-
Cc1ccc(S(=O)(=O)Nc2ccc(O)c(S(=O)(=O)c3ccc(C)cc3)c2)cc1	-	-	-	-	-	-
Cc1ccc(CNC(=O)CS(=O)Cc2nc(-c3ccccc3C)oc2C)cc1 (stereo not drawn)	-	-	-	44.7µM	-	-
O=C(NCCc1ccc(Cl)cc1)Nc1ccc(Cl)cc1	-	.	.	-	-	-
COC(=O)c1ccc(NC(=O)c2cc(-c3ccncc3)nc3ccccc23)cc1	-	.	.	-	10µM	-
Cc1cccc(N2CCN(C(=O)c3[nH]c(C(F)(F)F)nc3-c3ccccc3)CC2)c1C	-87	?	?	.	.	-
CC(C)c1cc(CNC(=O)CC2C(=O)NCCN2CC2CCCCC2)on1 (stereo not drawn)	-	.	.	50µM	-	-
O=C(C1CCN(S(=O)(=O)N2CCOCC2)CC1)N1CCN(c2ccccc2F)CC1	?	.	.	-	-	-
CCOc1cc(CNc2ccc(O)cc2)cc(Br)c1OCc1ccccc1	-104	?	?	-	.	?
Cc1nc(Oc2ccccc2)c2ccccc2n1	-	-	-	-	-	?
CC(C)CNC(=O)CC(=O)NN=C1CCCC1	-	-	-	-	-	-
c1ccc2c(c1)Nc1ccncc1S2	-71	-	?	-	?	-
CCOc1ccccc1NC(=O)Nc1cccc(NC(C)=O)c1	-	-	-	-	?	-
CC(C)CNC(=O)c1cc2nc(C3CC3)cc(C(F)(F)F)n2n1	-	.	.	.	7.94µM	-
C#CCOCCOCCOCCNc1nc(N2CCN(C(=O)[C@H](CCC(=O)O)n3cc(C(N)CO)nn3)CC2)nc(N2CCN(C(=O)[C@H](CCC(=O)O)n3cc(C(N)[C@H](C)CC)nn3)CC2)n1 (stereo partly drawn)	.	-	-	28µM	-	-
COc1ccc(S(=O)(=O)NCCc2ccco2)cc1OC	-	.	.	-	-	-
Cc1nn(-c2cccc(Cl)c2)c2nc(-c3ccco3)cc(C(=O)O)c12	-	-	-	15.8µM	-	-
O=C(O)c1cc(-c2cccs2)nn1-c1cccc(Cl)c1	-	-	-	-	-	-
O=C1NCCCC2c3cc(O)c4ccccc4c3OC12N1CCCCC1 (stereo not drawn)	?	.	.	2µM	.	.
CCc1ccc(NS(=O)(=O)c2cc3c(cc2C)n(C)c(=O)c(=O)n3C)cc1	-	.	.	-	?	-
COc1cccc2c1C(=O)c1c(O)c3c(c(O)c1C2=O)CC(O)(C(=O)CO)CC3OC1CC(N(C)C)C(O)C(C)O1 (stereo not drawn)	-98	-	-	.	?	-
Cc1sc(/C=C2\C(=O)ON=C2c2ccccc2)cc1Br	.	.	.	-	-	.
C/C(=N\O)c1ccc(Cl)c(Cl)c1	.	-	-	-	-	-
CCCCC1(Br)C(=O)N(c2ccccc2)N(c2ccccc2)C1=O	?	-	-	14µM	-	-
SMILES	HCMV inh	VACV Venus inh	Vaccinia mCherry	Sm TGR block	HCV inhibitor	FMDV inh
Cc1ccc(-c2ccc(/C=C3\SC(N4CCOCC4)=NC3=O)o2)cc1	-	?	?	?	13µM	-
CC1(C(=O)Nc2ccccc2Cc2ccccc2)CCN1CCc1ccccc1 (stereo not drawn)	-	-	-	.	.	?
CCOC(=O)C1/C(=N\O)CC(C)(O)C(C(=O)OCC)C1c1ccc(N(C)C)cc1 (stereo not drawn)	-	-	.	35.5µM	-	-
Cc1sc2ncnc(N3CCC(C(=O)NNC(=O)COc4cccc(C(F)(F)F)c4)CC3)c2c1C	-	-	-	-	-	25µM
CCN(CC)C(=O)C(=O)Nc1ccc(OCc2ccccc2)cc1	-	-	-	-	-	-
Cc1nn(-c2ccccc2)cc1/C=N/NC(N)=S	-	?	11.2µM	-	-	-
CCC(=O)N1CCc2cc(Br)cc(S(=O)(=O)CCC(=O)N3CCN(c4ccccc4OC)CC3)c21	-	-	-	-	.	-
